Source: PubChem BioAssay
Where a SMILES comes first, the peptide text is derived from it. The star is where a group is joined. Boc = CC(C)(C)OC(=O)*

Legend:
[1] = system: Botulinum neurotoxin type F light chain protease (Clostridium botulinum); assay: Clostridium botulinum type F light chain protease inhibitors, microsphere substrate cleavage, validation (AID 588459); conditions: multiplex microsphere protease substrate cleavage assay, flow cytometry; at 10 µM; stronger effect = higher value
[2] = biological target: Botulinum neurotoxin type A (Clostridium botulinum) (UniProt P0DPI0); assay: BoNT/A light chain protease inhibitors, biochemical, multiplex microsphere flow cytometry, validation set (AID 588460); conditions: at 10 µM, stronger effect = higher value
Sequence of Botulinum neurotoxin type A (Clostridium botulinum) (P0DPI0 whole entry, looked up): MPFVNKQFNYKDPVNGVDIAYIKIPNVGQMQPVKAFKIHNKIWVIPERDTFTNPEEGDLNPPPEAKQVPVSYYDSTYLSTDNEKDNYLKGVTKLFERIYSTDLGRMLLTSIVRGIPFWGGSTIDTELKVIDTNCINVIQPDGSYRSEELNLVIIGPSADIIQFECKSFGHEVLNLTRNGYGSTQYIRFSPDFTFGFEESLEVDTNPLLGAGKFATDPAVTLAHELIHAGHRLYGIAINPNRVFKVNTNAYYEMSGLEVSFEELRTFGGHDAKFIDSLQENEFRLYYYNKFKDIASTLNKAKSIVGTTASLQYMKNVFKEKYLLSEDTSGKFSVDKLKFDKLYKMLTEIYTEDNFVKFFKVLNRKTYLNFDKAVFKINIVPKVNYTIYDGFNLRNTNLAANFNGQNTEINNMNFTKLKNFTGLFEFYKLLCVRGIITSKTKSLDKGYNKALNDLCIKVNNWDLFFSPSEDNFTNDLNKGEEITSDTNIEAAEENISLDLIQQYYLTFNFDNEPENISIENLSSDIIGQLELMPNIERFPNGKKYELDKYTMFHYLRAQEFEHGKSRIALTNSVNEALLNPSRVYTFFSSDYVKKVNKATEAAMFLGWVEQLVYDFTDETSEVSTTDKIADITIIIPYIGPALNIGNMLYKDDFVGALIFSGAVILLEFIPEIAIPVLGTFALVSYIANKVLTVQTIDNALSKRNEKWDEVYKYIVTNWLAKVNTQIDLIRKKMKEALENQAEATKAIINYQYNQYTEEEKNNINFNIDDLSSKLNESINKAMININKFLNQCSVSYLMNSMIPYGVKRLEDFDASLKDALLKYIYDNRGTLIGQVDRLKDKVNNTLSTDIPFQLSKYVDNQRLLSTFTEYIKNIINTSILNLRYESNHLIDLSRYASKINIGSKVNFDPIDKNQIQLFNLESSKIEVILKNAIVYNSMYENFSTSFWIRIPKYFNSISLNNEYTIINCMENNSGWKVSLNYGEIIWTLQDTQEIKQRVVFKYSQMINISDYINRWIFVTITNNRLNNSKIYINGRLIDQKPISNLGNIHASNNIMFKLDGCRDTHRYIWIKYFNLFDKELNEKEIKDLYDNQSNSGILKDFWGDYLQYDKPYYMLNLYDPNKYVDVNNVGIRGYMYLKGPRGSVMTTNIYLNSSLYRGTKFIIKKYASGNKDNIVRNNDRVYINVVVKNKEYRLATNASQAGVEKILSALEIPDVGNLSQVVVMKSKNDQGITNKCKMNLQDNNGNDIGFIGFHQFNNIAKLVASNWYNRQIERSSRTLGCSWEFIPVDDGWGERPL

[3] = biological target: Lethal factor (Bacillus anthracis) (UniProt P15917); assay: Bacillus anthracis lethal factor inhibition, microsphere flow cytometry protease assay, validation at 10 µM (AID 588461); conditions: multiplex microsphere protease cleavage assay, stronger effect = higher value
Sequence of Lethal factor (Bacillus anthracis) (P15917 whole entry, looked up): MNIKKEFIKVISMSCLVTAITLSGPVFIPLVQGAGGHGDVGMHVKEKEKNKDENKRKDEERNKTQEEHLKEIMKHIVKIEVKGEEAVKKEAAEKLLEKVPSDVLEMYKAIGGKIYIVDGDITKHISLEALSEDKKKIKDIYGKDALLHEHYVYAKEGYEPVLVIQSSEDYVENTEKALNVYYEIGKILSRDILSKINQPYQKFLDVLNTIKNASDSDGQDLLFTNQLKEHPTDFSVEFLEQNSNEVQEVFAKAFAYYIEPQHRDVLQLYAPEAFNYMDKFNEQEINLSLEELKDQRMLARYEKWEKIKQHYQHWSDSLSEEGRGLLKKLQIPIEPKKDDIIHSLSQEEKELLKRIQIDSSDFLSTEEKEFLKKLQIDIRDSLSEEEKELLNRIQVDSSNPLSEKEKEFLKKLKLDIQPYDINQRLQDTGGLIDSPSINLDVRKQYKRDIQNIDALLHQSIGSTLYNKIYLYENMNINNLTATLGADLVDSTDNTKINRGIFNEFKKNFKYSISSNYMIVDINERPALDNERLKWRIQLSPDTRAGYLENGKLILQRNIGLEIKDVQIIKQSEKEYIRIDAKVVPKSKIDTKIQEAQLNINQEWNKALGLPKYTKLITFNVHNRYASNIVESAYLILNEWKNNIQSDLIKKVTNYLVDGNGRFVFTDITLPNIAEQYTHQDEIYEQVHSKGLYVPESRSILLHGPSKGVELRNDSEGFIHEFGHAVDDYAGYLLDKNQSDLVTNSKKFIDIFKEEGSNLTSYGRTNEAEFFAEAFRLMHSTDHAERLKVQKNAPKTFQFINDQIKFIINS

Measured: inhibition

Nc1ccc2nc(Cc3ccccc3)[nH]c2c1
inactive: [1] -12.8% | [2] -5.2% | [3] -74.5%

CC(C)(C)OC(=O)N1CCCC1C(=O)NC(Cc1ccccc1)C(=O)O (stereo not drawn) (Boc-Pro-Phe-OH; configuration not given here)
inactive: [1] -2.1% | [2] -0.8% | [3] -0.3%

OCCN1CCN(CCCN2c3ccccc3Sc3ccc(C(F)(F)F)cc32)CC1
inactive: [1] -3.2% | [2] -0.1% | [3] -5.1%

COc1cc(SC)ccc1C(=O)NC(C)C
inactive: [1] 2.9% | [2] 2.2% | [3] 0.8%

C[C@@H]1C[C@H](Nc2ccccc2)c2ccccc2N1C(=O)c1cccnc1
inactive: [1] 1% | [2] 1% | [3] -2.9%

COc1cc(C(=O)OCCn2c(=O)c3c(ncn3CCN(C)C)n(C)c2=O)cc(OC)c1OC
inactive: [1] 5.1% | [2] 2.5% | [3] -3.1%

N#Cc1c2c(c(-c3ccccc3)[nH]c1=O)CCCC2
inactive: [1] -7.4% | [2] -0.9% | [3] 2.3%

COC(=O)C1[C@H]2C(=O)N(Cc3cccs3)C[C@]23C=C[C@H]1O3 (stereo not given in full)
inactive: [1] -0.5% | [2] -0.7% | [3] -4%

O=C(c1cc2cc(Br)ccc2o1)N1CCCC1
inactive: [1] -9.1% | [2] -4.2% | [3] -3.2%

NC(=O)N1c2ccccc2C=Cc2ccccc21
inactive: [1] 1.3% | [2] -0.2% | [3] 8.1%
